PubChem BioAssay (EPA / NIEHS)
Activity calls are given as the source filed them. How the source made its calls: active means hit-call score of the fitted dose curve at least 0.9, where 1 is the maximum; inactive means score below 0.9.

Key:
Details in all cases: mRNA level, 48 h; actives raise or lower the signal
[1] = read-out: Potassium channel subfamily K member 1 (KCNK1), KCNK1 (gene 3775); experiment: LTEA_HepaRG_KCNK1: Life Technologies and Expression Analysis (LTEA) Assay for Potassium channel subfamily K member 1 (KCNK1) using HepaRG (AID 2283511)
In short: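 Differentiated HepaRG cells, 48 h exposure in serum-free induction medium with 0.5% DMSO; 8 concentrations, half-log from 100 uM, duplicate. KCNK1 mRNA by qRT-PCR, normalized to ACTB, GAPDH, POLR2A; bidirectional fit vs DMSO.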

[2] = read-out: Keratin 19 (KRT19), KRT19 (gene 3880); experiment: LTEA_HepaRG_KRT19: Life Technologies and Expression Analysis (LTEA) Assay for Keratin 19 (KRT19) using HepaRG (AID 2283512)
In short: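 Differentiated human HepaRG cells, plated 48 h, were exposed in duplicate for 48 h in serum-free induction medium to eight half-log concentrations up to 100 uM in 0.5% DMSO. KRT19 mRNA was quantified by qRT-PCR, normalized to ACTB, GAPDH and POLR2A, and fitted bidirectionally versus DMSO.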

[3] = read-out: JUN Transcription Factor, JUN (gene 3725); experiment: LTEA_HepaRG_JUN: Life Technologies and Expression Analysis (LTEA) Assay for JUN Transcription Factor using HepaRG (AID 2283513)
In short: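 Cells plated 48 h, medium switched to serum-free induction medium, then dosed 48 h (100 uM top, half-log dilutions, 0.5% DMSO). RNA isolated; JUN measured by qRT-PCR against three housekeeping genes; gain or loss fitted relative to DMSO.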

[4] = read-out: Lipase C (LIPC), LIPC (gene 3990); experiment: LTEA_HepaRG_LIPC: Life Technologies and Expression Analysis (LTEA) Assay for Lipase C (LIPC) using HepaRG (AID 2283514)
In short: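 HepaRG cells, 48 h after plating, treated in duplicate for 48 h in serum-free induction medium over 8 half-log concentrations from 100 uM, 0.5% DMSO. LIPC mRNA by TaqMan qRT-PCR normalized to ACTB/GAPDH/POLR2A; bidirectional fit versus DMSO.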

[5] = read-out: Lipoprotein lipase (LPL), LPL (gene 4023); experiment: LTEA_HepaRG_LPL: Life Technologies and Expression Analysis (LTEA) Assay for Lipoprotein lipase (LPL) using HepaRG (AID 2283515)
In short: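 Differentiated HepaRG cells, plated 48 h, then exposed 48 h in serum-free induction medium to 8 concentrations (top 100 uM, half-log steps) in 0.5% DMSO, duplicate. LPL mRNA measured by qRT-PCR, normalized to ACTB, GAPDH and POLR2A.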

[6] = read-out: MicroRNA 122 (MIR122), gene 406906; experiment: LTEA_HepaRG_MIR122: Life Technologies and Expression Analysis (LTEA) Assay for MicroRNA 122 (MIR122) using HepaRG (AID 2283516); further: the transcript read is the microRNA miR-122
In short: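 HepaRG plated 48 h, switched to serum-free induction medium, then treated in duplicate for 48 h (100 uM top, half-log steps, 0.5% DMSO vehicle). RNA isolated, qRT-PCR performed, concentration-response fitted both directions relative to DMSO.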

[7] = read-out: matrix metalloproteinase-10 (MMP10), MMP10 (gene 4319); experiment: LTEA_HepaRG_MMP10: Life Technologies and Expression Analysis (LTEA) Assay for matrix metalloproteinase-10 (MMP10) using HepaRG (AID 2283517)
In short: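 Differentiated HepaRG cells in serum-free induction medium exposed 48 h in duplicate to 8-point half-log series up to 100 uM in 0.5% DMSO. mRNA quantified by qRT-PCR, normalised to ACTB, GAPDH, POLR2A; bidirectional fit versus DMSO.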

[8] = read-out: MYC, MYC (gene 4609); experiment: LTEA_HepaRG_MYC: Life Technologies and Expression Analysis (LTEA) Assay for MYC using HepaRG (AID 2283518)
In short: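 Differentiated human HepaRG cells, plated 48 h then switched to serum-free induction medium, were exposed in duplicate for 48 h to 8-point half-log series up to 100 uM in 0.5% DMSO. MYC mRNA measured by qRT-PCR, normalized to ACTB/GAPDH/POLR2A.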

[9] = read-out: matrix metalloproteinase-3 (MMP3), MMP3 (gene 4314); experiment: LTEA_HepaRG_MMP3: Life Technologies and Expression Analysis (LTEA) Assay for matrix metalloproteinase-3 (MMP3) using HepaRG (AID 2283519)
In short: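 HepaRG cells (~100,000/well) in serum-free induction medium were dosed in duplicate for 48 h with an 8-point half-log series from 100 uM, 0.5% DMSO. MMP3 mRNA was quantified by Fluidigm TaqMan qRT-PCR, normalized to three housekeeping genes.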

[10] = read-out: Paternally Expressed 10 (PEG10), PEG10 (gene 23089); experiment: LTEA_HepaRG_PEG10: Life Technologies and Expression Analysis (LTEA) Assay for Paternally Expressed 10 (PEG10) using HepaRG (AID 2283520)
In short: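 HepaRG, 48 h post-plating → serum-free induction medium → 48 h chemical exposure (duplicate, 8-pt, max 100 uM, half-log, 0.5% DMSO) → lysis in RLT → TaqMan qRT-PCR for PEG10, ACTB/GAPDH/POLR2A normalisation.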

[11] = read-out: Nuclear factor NF-kappa-B p105 subunit (Homo sapiens) (UniProt P19838); experiment: LTEA_HepaRG_NFKB1: Life Technologies and Expression Analysis (LTEA) Assay for Nuclear Factor Kappa B Subunit 1 (NFKB1) using HepaRG (AID 2283521);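 further: TaqMan qRT-PCR transcript normalised to ACTB GAPDH and POLR2A housekeeping genes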
In short: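 Differentiated human HepaRG cells in serum-free induction medium with 0.5% DMSO were exposed for 48 h to eight half-log concentrations, top 100 uM, in duplicate. NFKB1 mRNA measured by Fluidigm TaqMan qRT-PCR, normalised to ACTB, GAPDH and POLR2A; bidirectional fit versus DMSO.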

[12] = read-out: Protein phosphatase 2A (PPP2R4), PTPA (gene 5524); experiment: LTEA_HepaRG_PPP2R4: Life Technologies and Expression Analysis (LTEA) Assay for Protein phosphatase 2A (PPP2R4) using HepaRG (AID 2283522)
In short: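 Readout is PPP2R4 transcript level by microfluidic qRT-PCR after 48 h chemical treatment of human HepaRG liver cells. Concentrations spanned 100 uM downward in half-log steps; gain or loss of signal was fitted relative to DMSO.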

[13] = read-out: Phosphatase and tensin (PTEN), PTEN (gene 5728); experiment: LTEA_HepaRG_PTEN: Life Technologies and Expression Analysis (LTEA) Assay for Phosphatase and tensin (PTEN) using HepaRG (AID 2283523)
In short: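 HepaRG cells, 48 h after plating, exposed in duplicate for 48 h in serum-free induction medium to 8 half-log concentrations up to 100 uM (0.5% DMSO). PTEN mRNA by qRT-PCR, normalized to ACTB, GAPDH, POLR2A; bidirectional fit versus DMSO.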

[14] = read-out: solute carrier (SLC22A1), SLC22A1 (gene 6580); experiment: LTEA_HepaRG_SLC22A1: Life Technologies and Expression Analysis (LTEA) Assay for solute carrier (SLC22A1) using HepaRG (AID 2283524)
In short: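 Differentiated human HepaRG cells in serum-free induction medium, exposed 48 h in duplicate to 8-point half-log series from 100 µM top in 0.5% DMSO. SLC22A1 mRNA by TaqMan qRT-PCR normalized to ACTB, GAPDH, POLR2A; bidirectional fit versus DMSO.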

[15] = read-out: Pyruvate Dehydrogenase Kinase 4 (PDK4), PDK4 (gene 5166); experiment: LTEA_HepaRG_PDK4: Life Technologies and Expression Analysis (LTEA) Assay for Pyruvate Dehydrogenase Kinase 4 (PDK4) using HepaRG (AID 2283525)
In short: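 HepaRG cells plated 48 h, then switched to serum-free induction medium and exposed in duplicate for 48 h to 8 half-log concentrations from 100 uM in 0.5% DMSO. PDK4 mRNA measured by qRT-PCR, normalized to ACTB, GAPDH and POLR2A; bidirectional fit versus DMSO.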

[16] = read-out: NAD(P)H dehydrogenase [quinone] 1 (NQO1), NQO1 (gene 1728); experiment: LTEA_HepaRG_NQO1: Life Technologies and Expression Analysis (LTEA) Assay for NAD(P)H dehydrogenase [quinone] 1 (NQO1) using HepaRG (AID 2283526)
In short: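 HepaRG, 48 h post-plating → serum-free induction medium → test chemical 48 h (duplicate, 100 uM top, half-log x8, 0.5% DMSO) → RNA isolation → qRT-PCR, ACTB/GAPDH/POLR2A normalization; bidirectional curve fit vs DMSO baseline.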

[17] = read-out: succinate dehydrogenase complex iron sulfur subunit B (SDHB), SDHB (gene 6390); experiment: LTEA_HepaRG_SDHB: Life Technologies and Expression Analysis (LTEA) Assay for succinate dehydrogenase complex iron sulfur subunit B (SDHB) using HepaRG (AID 2283528)
In short: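 HepaRG cells (~100,000/well, plated 48 h) exposed in duplicate for 48 h in serum-free induction medium to 8-point half-log series from 100 uM in 0.5% DMSO; mRNA by qRT-PCR normalised to ACTB, GAPDH, POLR2A; bidirectional fit versus DMSO.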

[18] = read-out: Signal transducer and activator of transcription 3 (Homo sapiens) (UniProt P40763); experiment: LTEA_HepaRG_STAT3: Life Technologies and Expression Analysis (LTEA) Assay for Signal transducer and activator of transcription (STAT3) using HepaRG (AID 2283529)
In short: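 Differentiated HepaRG cells, serum-free induction medium, dosed 48 h in duplicate, 8 half-log concentrations from 100 uM in 0.5% DMSO. STAT3 mRNA by qRT-PCR, normalised to ACTB, GAPDH, POLR2A; bidirectional fit versus DMSO.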

[19] = read-out: solute carrier (SLCO1B1), SLCO1B1 (gene 10599); experiment: LTEA_HepaRG_SLCO1B1: Life Technologies and Expression Analysis (LTEA) Assay for solute carrier (SLCO1B1) using HepaRG (AID 2283530)
In short: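 Differentiated human HepaRG cells, plated 48 h, switched to serum-free induction medium and exposed in duplicate for 48 h to 8 half-log concentrations (top 100 uM) in 0.5% DMSO. SLCO1B1 mRNA by TaqMan qRT-PCR, normalized to ACTB/GAPDH/POLR2A.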

[20] = read-out: Nuclear factor erythroid 2-related factor 2 (Homo sapiens) (UniProt Q16236); experiment: LTEA_HepaRG_NFE2L2: Life Technologies and Expression Analysis (LTEA) Assay for Nuclear factor erythroid 2-related factor 2 (NFE2L2) Transcription Factor using HepaRG (AID 2283527);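 on outcome: TaqMan qRT-PCR transcript level normalised to ACTB GAPDH and POLR2A housekeeping genes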
In short: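 Differentiated human HepaRG cells, serum-free induction medium, exposed 48 h in duplicate to eight half-log concentrations up to 100 uM in 0.5% DMSO. NFE2L2 mRNA by Fluidigm TaqMan qRT-PCR, normalised to ACTB, GAPDH, POLR2A; bidirectional change versus DMSO.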

Chain of Signal transducer and activator of transcription 3 (Homo sapiens) (P40763 whole entry, looked up): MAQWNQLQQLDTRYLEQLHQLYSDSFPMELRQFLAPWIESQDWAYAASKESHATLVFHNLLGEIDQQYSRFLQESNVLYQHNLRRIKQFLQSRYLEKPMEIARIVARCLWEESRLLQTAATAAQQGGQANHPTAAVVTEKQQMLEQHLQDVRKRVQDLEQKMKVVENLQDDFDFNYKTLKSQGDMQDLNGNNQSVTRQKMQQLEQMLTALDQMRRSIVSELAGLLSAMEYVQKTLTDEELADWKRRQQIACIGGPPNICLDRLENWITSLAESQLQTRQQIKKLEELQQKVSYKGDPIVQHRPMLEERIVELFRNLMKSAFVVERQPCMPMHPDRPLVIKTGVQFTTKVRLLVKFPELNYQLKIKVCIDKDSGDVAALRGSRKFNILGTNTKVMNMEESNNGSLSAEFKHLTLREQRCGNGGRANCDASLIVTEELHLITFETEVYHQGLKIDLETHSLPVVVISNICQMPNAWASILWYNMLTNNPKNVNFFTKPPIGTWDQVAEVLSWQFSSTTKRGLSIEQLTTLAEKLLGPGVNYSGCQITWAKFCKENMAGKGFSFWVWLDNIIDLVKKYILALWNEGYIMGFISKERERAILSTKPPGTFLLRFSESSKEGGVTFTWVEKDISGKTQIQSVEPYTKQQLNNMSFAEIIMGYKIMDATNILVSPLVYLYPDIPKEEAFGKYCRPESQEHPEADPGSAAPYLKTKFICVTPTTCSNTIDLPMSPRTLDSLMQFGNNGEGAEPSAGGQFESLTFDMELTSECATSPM
Chain of Nuclear factor NF-kappa-B p105 subunit (Homo sapiens) (P19838 whole entry, looked up): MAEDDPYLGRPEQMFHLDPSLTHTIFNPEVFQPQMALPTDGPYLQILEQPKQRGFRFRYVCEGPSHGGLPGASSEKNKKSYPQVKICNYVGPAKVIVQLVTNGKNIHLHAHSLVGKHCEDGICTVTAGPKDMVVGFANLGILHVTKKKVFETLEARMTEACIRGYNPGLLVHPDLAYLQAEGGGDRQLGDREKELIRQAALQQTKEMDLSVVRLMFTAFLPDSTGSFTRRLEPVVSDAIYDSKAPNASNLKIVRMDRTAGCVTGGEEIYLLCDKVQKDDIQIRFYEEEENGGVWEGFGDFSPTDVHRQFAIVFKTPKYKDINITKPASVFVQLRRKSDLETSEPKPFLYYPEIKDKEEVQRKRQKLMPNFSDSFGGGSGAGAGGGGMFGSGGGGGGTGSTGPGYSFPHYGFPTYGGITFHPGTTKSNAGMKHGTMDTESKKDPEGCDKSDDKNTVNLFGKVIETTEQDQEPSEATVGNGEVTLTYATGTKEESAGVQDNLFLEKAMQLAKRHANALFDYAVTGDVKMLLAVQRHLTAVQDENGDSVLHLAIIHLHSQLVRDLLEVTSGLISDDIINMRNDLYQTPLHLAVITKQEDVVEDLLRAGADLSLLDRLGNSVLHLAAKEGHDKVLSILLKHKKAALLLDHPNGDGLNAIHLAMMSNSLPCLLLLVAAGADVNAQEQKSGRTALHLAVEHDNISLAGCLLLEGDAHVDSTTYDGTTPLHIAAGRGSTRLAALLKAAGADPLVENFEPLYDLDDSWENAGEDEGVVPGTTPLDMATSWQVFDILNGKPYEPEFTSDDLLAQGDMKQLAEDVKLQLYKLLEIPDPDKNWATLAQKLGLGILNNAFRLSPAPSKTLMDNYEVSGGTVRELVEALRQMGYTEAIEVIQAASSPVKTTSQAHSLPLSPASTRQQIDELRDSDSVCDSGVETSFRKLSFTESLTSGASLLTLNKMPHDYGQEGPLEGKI
Chain of Nuclear factor erythroid 2-related factor 2 (Homo sapiens) (Q16236 whole entry, looked up): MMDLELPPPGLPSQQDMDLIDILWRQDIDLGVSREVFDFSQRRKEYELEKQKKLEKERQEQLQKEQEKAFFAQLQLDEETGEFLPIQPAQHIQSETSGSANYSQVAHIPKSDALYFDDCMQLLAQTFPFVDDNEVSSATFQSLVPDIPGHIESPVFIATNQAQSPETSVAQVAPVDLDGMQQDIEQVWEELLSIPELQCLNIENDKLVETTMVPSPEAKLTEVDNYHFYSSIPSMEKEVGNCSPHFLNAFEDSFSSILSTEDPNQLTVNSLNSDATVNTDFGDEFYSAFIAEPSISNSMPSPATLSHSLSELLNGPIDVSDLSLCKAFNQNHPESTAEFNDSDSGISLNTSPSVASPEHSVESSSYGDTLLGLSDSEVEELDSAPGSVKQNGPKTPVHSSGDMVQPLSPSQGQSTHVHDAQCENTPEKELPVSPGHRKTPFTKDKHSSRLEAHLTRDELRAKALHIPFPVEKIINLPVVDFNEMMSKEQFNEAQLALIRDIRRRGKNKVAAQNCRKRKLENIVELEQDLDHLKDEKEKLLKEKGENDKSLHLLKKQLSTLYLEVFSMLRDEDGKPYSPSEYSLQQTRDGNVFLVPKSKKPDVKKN

SMILES: CCCCCCC(=O)OCC
- outcome [1]: inactive
- outcome [2]: inactive
- outcome [3]: inactive
- outcome [4]: inactive
- outcome [5]: inactive
- outcome [6]: inactive
- outcome [7]: inactive
- outcome [8]: inactive
- outcome [9]: inactive
- outcome [10]: inactive
- outcome [11]: inactive
- outcome [12]: inactive
- outcome [13]: inactive
- outcome [14]: inactive
- outcome [15]: inactive
- outcome [16]: inactive
- outcome [17]: inactive
- outcome [18]: inactive
- outcome [19]: inactive

SMILES: Cc1cc(=O)[nH]c(=S)[nH]1
- outcome [1]: inactive
- outcome [2]: inactive
- outcome [3]: inactive
- outcome [4]: inactive
- outcome [5]: inactive
- outcome [6]: inactive
- outcome [7]: inactive
- outcome [8]: inactive
- outcome [9]: inactive
- outcome [10]: inactive
- outcome [11]: inactive
- outcome [12]: inactive
- outcome [14]: inactive
- outcome [15]: inactive
- outcome [16]: inactive
- outcome [20]: inactive
- outcome [17]: inactive
- outcome [18]: inactive
- outcome [19]: inactive

SMILES: Nc1ccc2c(c1)C(=O)c1ccccc1C2=O
- outcome [1]: inactive
- AC50 [2]: 9.08 µM (active)
- outcome [3]: inactive
- AC50 [4]: 8.27 µM (active)
- AC50 [5]: 2.09 µM (active)
- AC50 [6]: 4.24 µM (active)
- outcome [7]: inactive
- AC50 [8]: 12.3 µM (active)
- outcome [9]: inactive
- AC50 [10]: 15.5 µM (active)
- outcome [11]: inactive
- AC50 [14]: 7.06 µM (active)
- AC50 [15]: 13.2 µM (active)
- outcome [16]: inactive
- AC50 [20]: 27.8 µM (active)
- outcome [17]: inactive
- outcome [18]: inactive
- AC50 [19]: 4.66 µM (active)

SMILES: CC(=O)OCCOCCOCCOC(C)=O
- outcome [1]: inactive
- outcome [2]: inactive
- outcome [3]: inactive
- outcome [4]: inactive
- outcome [5]: inactive
- outcome [6]: inactive
- outcome [7]: inactive
- outcome [8]: inactive
- outcome [9]: inactive
- outcome [10]: inactive
- outcome [12]: inactive
- outcome [14]: inactive
- outcome [15]: inactive
- outcome [16]: inactive
- outcome [17]: inactive
- outcome [18]: inactive
- outcome [19]: inactive
